The text below walks through data of PubChem BioAssay (NCATS).

Assay [1] is described as follows: qHTS assay for small molecule agonists of the antioxidant response element (ARE) signaling pathway (AID 651741; active means well fitted activation curve with a large enough effect in the signal ratio; the % refers to the signal ratio; further: potency means the concentration at half of the fitted maximal effect; on activation: % of control where 0% means no effect). The settings on record: HepG2 ARE-bla reporter, beta-lactamase FRET ratio, 16 h; series mostly up to 96 µM. Put shortly:
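Agonist activity is measured as ARE-driven beta-lactamase expression in a stable HepG2 reporter line, using 16 h compound treatment at 37 C and a FRET substrate fluorescence readout after 2 h.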

The nature of assay [2]: qHTS assay for small molecule activators of the p53 signaling pathway (AID 651743; active means well fitted activation curve with a large enough effect in the signal ratio, not every such curve was filed as active; the % refers to the signal ratio; further: potency means the concentration at half of the fitted maximal effect; on activation: % of control where 0% means no effect). The settings on record: HCT-116 p53RE-bla, beta-lactamase FRET ratio, 16 h; activation: stronger effect = higher value. Put shortly:
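A beta-lactamase reporter under p53 response element control, stably carried by HCT-116 cells, reported pathway activation. Test compounds were applied for 16 hours at 37 C, and fluorescence was measured 2 hours after adding the B/G FRET substrate.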
Background: qHTS replaces the single test concentration by a dilution series.

Assay [3] can be described thus: qHTS assay for small molecule activators of the nuclear factor-kappa B (NF-kB) signaling pathway (AID 651749; active means well fitted activation curve with a large enough effect in the signal ratio; the % refers to the signal ratio; further: % of control where 0% means no effect). The settings on record: NF-kB-bla ME-180 cells, beta-lactamase FRET ratio, 16 h; stronger effect = higher value. Put shortly:
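FRET-based beta-lactamase detection in ME-180 cells reports NF-kB response-element-driven transcription following overnight (16 hr) compound treatment.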

A short description of assay [4]: qHTS Assay for Identification of Small Molecule Antagonists for NFkB Signaling Pathway. (AID 624479; calls by dose curve; further: potency means the concentration at half of the fitted maximal effect). The settings on record: NFkB pathway reporter cell assay, antagonist mode; series mostly up to 38.3 µM.
A short description of assay [5]: qHTS Assay for Identification of Small Molecule Agonists for NFkB Signaling Pathway. (AID 624478).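 Further: compounds tested together with TNF alpha at its EC50 of 10 pM; 0% is about no effect.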 The following applies: NFkB pathway reporter cell assay, agonist mode, cells co-stimulated with 10 pM TNF alpha; series mostly up to 46.1 µM. How it is done:
The TNF alpha/NFkB signaling pathway was assayed in NFkB-bla cells (Invitrogen), a ME-180 cervical carcinoma line containing a stably integrated beta-lactamase reporter gene controlled by a NFkB response element. This reporter is induced by TNF alpha at 10 pM EC50 and inhibited by the proteosome inhibitor MG-132 at approximately 100 nM IC50. The assay was screened at the EC50 of TNF alpha activation to identify activators of TNF alpha/NFkB signaling
Cells were trypsinized, washed in assay medium (AM, OPTI MEM with 0.5% fetal bovine serum, 0.1 mM nonessential amino acids, 1 mM sodium pyruvate, 10mM HEPES pH 7.3, 100U/ml penicillin, and 100 ug/ml streptomycin) and plated at 1000 cells/5 uL/well into black clear-bottom 1536 well plates. After an overnight incubation at 37 C and 5% CO2, 23 nL of compound were delivered by a pin tool, 1 uL of TNF alpha (10 pM final concentration in AM) was added and plates were incubated at 37 C for 5 hrs. One uL of LiveBLAzerTM detector mix (Invitrogen) was added, the plates incubated at room temperature for 2 hrs, and fluorescence intensity at 460 and 530 nm emission was measured at 405 nm excitation by an Envision (Perkin Elmer).

Assay [6] in a line: Cell Proliferation Assay against the HBL1 Cell Line (AID 651646).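 Further: cells exposed to compound for 48 h before reading.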 The settings on record: HBL1 DLBCL cells; at 46.1 µM (top of the series) unless noted. In outline: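 CellTiter-Glo luminescence after 48 h compound exposure at 37C gives percent activity, with DMSO as 100% and 9.2 uM bortezomib final as 0%. Cells: 500 log-phase HBL1 per well, RPMI plus 5% FBS.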
Assay [7] in a line: Cell Proliferation Assay against the TMD8 Cell Line (Caspase readout at 16 hrs) (AID 651712). Further: potency means the concentration at half of the fitted maximal effect.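 On caspase activation: 0% = DMSO and 100% = 9.2 µM bortezomib caspase activation.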 The following applies: TMD8 lymphoma cells, caspase activation luminescence; series mostly up to 46.1 µM. Put shortly:
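Caspase-Glo luminescence measured apoptosis after a 16 h, 37 C compound exposure of TMD8 cells (500 cells/well, 5% FBS RPMI). DMSO set 0% and bortezomib at 9.2 uM final set 100% activity.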

Assay [8] in a line: Cell Proliferation Assay against the TMD8 Cell Line (Caspase readout at 8 hrs) (AID 651713). Further: potency means the concentration at half of the fitted maximal effect.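 On caspase activation: 0% = DMSO and 100% = 9.2 µM bortezomib caspase signal.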 The settings on record: TMD8 lymphoma cells, caspase activation luminescence; series mostly up to 46.1 µM. Put shortly:
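Luminescent caspase 3/7 assay; TMD8 cells, 8 h treatment at 37C, 5% CO2. Normalisation: DMSO 0%, 9.2 uM bortezomib 100%.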

Where “and” joins values, the source holds several entries; their conditions need not be identical. Equal entries are not always repeated. Records with an inconclusive call do not appear. Calls of active or inactive are those of the source. Unless noted, the call rests on the fitted dose curve; in most records, active means well fitted curve in the direction sought with a large enough effect; inconclusive means small, poorly fitted or top-dose-only effect, or another doubt; inactive means no such curve, though single readings can be large; an effect the other way counts as inactive or inconclusive.

Turning to `C=CC(=O)NCNC(=O)C=C`, the Potency in assay [1] is 37.6 µM (active) and 30.6 µM (active). Further, the activation in assay [2] was -3.11% (inactive) and -4.69% (inactive); in assay [3] it was -0.065% (inactive) and -1.61% (inactive).

For the compound `O=C(Nc1cc(C(F)(F)F)cc(C(F)(F)F)c1)c1cc(Cl)ccc1O`, the Potency in assay [4] was 14.9 µM (active).

With `CC1CC(C)C(=O)C(C(O)CC2CC(=O)NC(=O)C2)C1` (stereo unspecified), the outcome in assay [5] was inactive. The values for the Potency in assay [4], in assay [7] and in assay [8] were 1.09 µM (active), 1.91 µM (active) and 17.1 µM (active), respectively. The viability, percent of control in assay [6] was determined as 43.6% [at 92.2 µM].

As for `COc1ccc2c(c[n+](C)c3c4cc5c(cc4ccc23)OCO5)c1OC`, in assay [6], the viability, percent of control was determined as 4.88%. Besides, the Potency in assay [8] was 2.96 µM (active).

Consider `Nc1nc(-c2nn(Cc3ccccc3F)c3ncccc23)nc(N)c1N1CCOCC1`, for which, in assay [6], the viability, percent of control was 114%.

As to `CCCCC(CC)COC(=O)c1ccccc1C(=O)O` (stereo unspecified), the Potency in assay [1] is 54.5 µM (active).

For the compound `CO/C=C(/C(=O)OC)c1ccccc1Oc1cc(Oc2ccccc2C#N)ncn1`, the Potency in assay [1] is 13.7 µM (active). Also, in assay [2], the activation is 25% (inactive).

Regarding `Cc1nc(-c2ccc(-c3ccc(C(=O)N4CCc5cc6c(cc54)C4(CCN(C)CC4)CO6)cc3)c(C)c2)no1`, the compound was classed as inactive in assay [5]. Further, the viability, percent of control in assay [6] was 1.18%.

Turning to `CO[C@H]1C=CC=C(C)C(=O)NC2=CC(=O)C(NCCN(C)C)=C(C[C@@H](C)C[C@H](OC)[C@@H](O)[C@@H](C)C=C(C)[C@@H]1OC(N)=O)C2=O`, the Potency in assay [4] is 0.0008 µM (active).

As to `COCCn1c2c([n+](Cc3cnccn3)c1C)C(=O)c1ccccc1C2=O`, the Potency in assay [4] was 0.0047 µM (active).

For the compound `C=CCON=C(C[C@H]1O[C@@H]2O[C@]3(C)CC[C@@H]4[C@H](C)CC[C@@H]([C@H]1C)[C@@]24OO3)[C@H]1O[C@@H]2O[C@]3(C)CC[C@H]4[C@H](C)CC[C@@H]([C@@H]1C)[C@@]24OO3`, the compound was classed as inactive in assay [5]. Also, the Potency in assay [4] is 16.8 µM (active); in assay [7], 0.0833 µM (active). In assay [6], the viability, percent of control amounted to 30.4%. Moreover, the Potency result in assay [8] was “inactive”.

With `CCOCCOC(C)=O`, the Potency entry in assay [1] is “inactive”. Besides, the activation in assay [2] was -0.566% (inactive).

On to `O=S(=O)(c1ccc(Cl)cc1)c1ccc(Cl)cc1`, for which the Potency in assay [1] is 66.8 µM (active). The activation in assay [2] was -0.565% (inactive) and -3.02% (inactive) and 0.243% (inactive).

Regarding `CC(C)[C@]12O[C@H]1[C@@H]1O[C@]13[C@]1(O[C@H]1C[C@H]1C4=C(CC[C@@]13C)C(=O)OC4)[C@@H]2O`, the result in assay [5] was inactive. For the same compound, the Potency in assay [4] was 0.0335 µM (active); in assay [7], 0.0132 µM (active); in assay [8] it was 0.132 µM (active). Further, the viability, percent of control in assay [6] is 35%.

Take `C1CCC(NC2CCCCC2)CC1`: the Potency result in assay [1] is “inactive”. For the same compound, in assay [2], the activation was -5.71% (inactive) and -0.896% (inactive) and -1.09% (inactive).

As to `Cc1ccccc1-n1c(Cn2cnc3c(N)ncnc32)nc2cccc(C)c2c1=O`, in assay [5], the compound was classed as inactive. The Potency entry in assay [4] is “inactive”. In assay [6], the viability, percent of control worked out at 62.6%.

Regarding `O=[N+]([O-])/N=C1\NCCN1Cc1ccc(Cl)nc1`, in assay [1], the Potency entry is “inactive”.

As to `Cc1cnc(Nc2ccc(F)cc2Cl)nc1-c1c[nH]c(C(=O)N[C@H](CO)c2cccc(Cl)c2)c1`, in assay [4], the Potency was 16.8 µM (active).

As to `O=S(=O)(O)C(F)(F)C(F)(F)C(F)(F)C(F)(F)C(F)(F)C(F)(F)C(F)(F)C(F)(F)F`, the Potency result in assay [1] was “inactive”. Further, the activation in assay [2] is -2.58% (inactive) and 0.715% (inactive).

Take `[Cl][In]([Cl])[Cl]`: the Potency in assay [1] is 29.8 µM (active).

On to `CC(=O)Nc1ccc(OC[C@](C)(O)C(=O)Nc2ccc([N+](=O)[O-])c(C(F)(F)F)c2)cc1`, for which the compound was called inactive in assay [5]. For the same compound, the Potency entry in assay [4], in assay [7] and in assay [8] was “inactive” throughout. Moreover, the viability, percent of control in assay [6] is 96.7%.

Regarding `CC(C)(C)C(O)C(Oc1ccc(Cl)cc1)n1cncn1` (stereo unspecified), the Potency result in assay [1] was “inactive”. Moreover, the results for the activation in assay [2] and in assay [3] were -1.72% (inactive) and -0.211% (inactive), respectively.

With `CC[C@@H](C(=O)O)C1CC[C@H](C)C([C@@H](C)[C@H](O)[C@H](C)C(=O)[C@H](CC)C2O[C@]3(C=C[C@@H](O)[C@]4(CC[C@@](C)(C5CC[C@](O)(CC)[C@H](C)O5)O4)O3)[C@H](C)C[C@@H]2C)O1` (stereo partly specified), the Potency in assay [4] was 11.9 µM (active).

For the compound `ClC1=C(Cl)[C@]2(Cl)[C@@H]3[C@@H]4C[C@@H]([C@H]5O[C@@H]45)[C@@H]3[C@@]1(Cl)C2(Cl)Cl`, the Potency in assay [1] is 54.5 µM (active). Further, the activation in assay [2] is -1.42% (inactive); in assay [3] it was 5.88% (inactive).

With `CCCCCC[C@H]1C(=O)O[C@H](C)[C@H](NC(=O)c2cccc(NC=O)c2O)C(=O)O[C@@H](C)[C@@H]1OC(=O)CC(C)C`, the Potency was 4.33 µM (active) in assay [1] and 0.02 µM (active) in assay [2]. Besides, the activation in assay [3] is 2.55% (inactive).

As for `C[C@@]12O[C@@H](C[C@]1(O)CO)n1c3ccccc3c3c4c(c5c6ccccc6n2c5c31)CNC4=O`, the Potency in assay [4] is 1.49 µM (active).

As to `c1cc(-c2cnn3cc(-c4ccc(OCCN5CCCCC5)cc4)cnc23)ccn1`, the Potency is 9.43 µM (active) in assay [4] and 23.5 µM (active) in assay [8].
